Screens from PubChem.
Vc quorum ag = induces V. cholerae light production without autoinducers; hit rate 0.16% among 350,000; activation, % at 18.7 µM; V. cholerae BH1578 lux reporter, luminescence, 6 h; in the data active means activation mostly above about 9.7%, no sharp cut-off
PriA SSB inh = blocks PriA binding to SSB C-terminal tail; AlphaScreen SSBct-PriA binding, biotinylated peptide; inhibition, % at 33 µM; hit rate 0.6% among 430,000; AID 1272365; in the data active means inhibition mostly above about 37%, no sharp cut-off; inactive means mostly below about 20%;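 further: plate controls were negative control peptide for no effect and reference peptide for full effect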
VHR inh abs = inhibitors of human VHR1 phosphatase (DUSP3). recombinant VHR phosphatase, pNPP absorbance. inhibition, % at 13.3 µM. AID 1654. hit rate 0.52% among 290,000. P51452; in the data active means inhibition above about 50%
Target sequence (P51452 whole entry, looked up): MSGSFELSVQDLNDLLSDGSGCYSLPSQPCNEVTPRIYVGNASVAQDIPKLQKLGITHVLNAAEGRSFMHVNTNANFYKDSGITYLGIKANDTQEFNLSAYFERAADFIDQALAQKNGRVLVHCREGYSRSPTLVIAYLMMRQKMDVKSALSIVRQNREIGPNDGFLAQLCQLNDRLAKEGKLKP
3CLpro inhibitor = SARS-CoV 3CLpro protease inhibition | P0C6X7 | recombinant SARS-CoV 3CLpro, quenched FRET peptide cleavage | inhibition, % at 6 µM | hit rate 0.14% among 290,000; in the data active means inhibition above about 12%
CCHF vOTU inh = blocks the CCHF virus ovarian tumor domain protease | hit rate 0.55% among 370,000 | inhibition, % at 11.5 µM | CCHFV vOTU protease, Pep-AMC fluorescence; in the data active means inhibition above about 30%; further: 0% = vehicle wells with enzyme and 100% = no enzyme wells
TcdB inh = inhibitors of Clostridioides difficile toxin B glycohydrolase; TcdB glycohydrolase enzymatic assay, plate reader; inhibition, % at 9.99 µM; hit rate 0.24% among 350,000; AID 652162; in the data active means inhibition above about 10%
The depositor's hits bear a star; i = inactive; . = not tested or not shown; ! = not active in a repeat. In the library only some 1.3% were active in any assay of this set; here they are far more common.

SMILES	Vc quorum ag	PriA SSB inh	VHR inh abs	3CLpro inhibitor	CCHF vOTU inh	TcdB inh
O=C(O)c1ccc(S(=O)(=O)N(Cc2ccccc2)Cc2ccccc2)cc1	-1	-3	-15	6	-6	-2
CSc1ncccc1C(=O)N1CCC(CNC(=O)C(=O)Nc2ccccc2Cl)CC1	.	1	.	.	.	.
O=C(COC(=O)c1ccc(O)cc1)Nc1cc(S(=O)(=O)N2CCCCCC2)ccc1Cl	i	.	.	.	10	0
C=CC[C@H](CC(=O)N(CCO)Cc1ccccc1)C(=O)N[C@H](COC(=O)[C@H](CC=C)CC(=O)OC(C)(C)C)Cc1c[nH]c2ccccc12	i	-3	.	.	24	1
Cc1nc2ccccc2nc1SCC(=O)N1CCN(Cc2ccc3c(c2)OCO3)CC1	.	5	.	.	.	.
CCOC(=O)c1sc(N2N=C(C)C(N=Nc3cccc(C)c3)C2=O)nc1C (stereo not drawn)	-3	2	55*	-1	3	0
O=C(CSc1nc(-c2ccccc2)cs1)Nc1ccccc1[N+](=O)[O-]	0	48*	-8	2	1	0
Oc1ccccc1C=Nc1cccc2ncccc12	.	40	.	.	.	.
O=C(Nc1ccc(S(=O)(=O)N2CCCCC2)cc1)c1ccc(CN2CCc3ccccc3C2)cc1	17*	13	24	-1	-2	.
CCCCCC(=O)N1C[C@H](O)[C@@H](n2cc(-c3ccc(F)cc3)nn2)C[C@@H]1c1ccc(Cl)cc1	0	.	.	.	5	0
O=C(Cc1csc(NC(=O)c2ccc[nH]c2=O)n1)NCC1CCCCC1	.	-3	.	.	.	.
Cc1ccc(N2CC(C(=O)Nn3cnc4c(cnn4C(C)(C)C)c3=O)CC2=O)cc1 (stereo not drawn)	.	-9	.	.	.	.
COc1ccc(NS(=O)(=O)c2ccc(-c3cnc(C4CC4)o3)cc2)cc1OC	0	3	52*	-5	9	0
CCC1CCCCN1CC(=O)c1c(C)[nH]c2cc(C)ccc12 (stereo not drawn)	-1	-10	52*	4	4	0
CCN(c1ccccc1)S(=O)(=O)c1ccc2c(c1)CC(C)N2C(=O)C1CC1 (stereo not drawn)	0	-8	-4	5	2	1
Cc1ccc(S(=O)(=O)N2CC3(O)CN(C(=O)OC(C)C)N(C(=O)OC(C)C)CC3(OC(=O)NCC3CCCCC3)C2)cc1 (stereo not drawn)	0	.	.	.	24	-1
O=C(CN1CCC(n2nnc3cc(F)ccc32)CC1)NCCc1ccccc1	0	-4	53*	0	21	.
COc1ccc(CNCc2ccc(F)cc2)c(OC)c1	i	-3	-19	-3	4	0
CSc1cccc2sc(NC(=O)c3ccc([N+](=O)[O-])s3)nc12	.	-11	.	.	.	.
CC(C)n1cnc(S(=O)(=O)NC2CC3CCC(C2)N3S(C)(=O)=O)c1 (stereo not drawn)	.	-13	.	.	.	.
O=C(CN1C(=O)/C(=C\c2ccco2)SC1=S)Nc1ccc(O)cc1C(=O)O	0	0	-5	1	31*	0
CC(=O)N1CCC(CN2CCOCC2)CC1	.	2	.	.	.	.
COc1cc(OC)c2c(-c3ccccc3)cc(=O)oc2c1C(CCN1CCCC(C)C1)c1ccc(N(C)C)cc1 (stereo not drawn)	-1	97*	7	.	3	-9
CC(=O)N1CCc2c(sc(NC(=O)Cc3ccc(F)cc3)c2C#N)C1	0	60*	-9	4	0	1
CC1CCCCC1NC1=NCCCS1 (stereo not drawn)	.	.	54*	-3	.	.
SMILES	Vc quorum ag	PriA SSB inh	VHR inh abs	3CLpro inhibitor	CCHF vOTU inh	TcdB inh
CCN1CCN(C(=O)c2cc3c(OC)c(OC)c(OC)cc3[nH]2)CC1	i	64*	34	4	-11	3
O=C(COc1ccc(Cl)cc1)Nc1ccc2c(c1)CN(C(=O)c1ccccc1)CC2	.	-9	.	.	.	.
Cc1ccnc2c1ccc1c(C)ccnc12	-3	98*	.	.	.	.
COc1cccc(CNS(=O)(=O)c2c(C(=O)N3CCCCC3)c(C)n(C)c2C)c1	0	18	54*	1	10	0
CSc1ccc(CN2CCC2(C)C(=O)NCc2cccc(C(F)(F)F)c2)cc1 (stereo not drawn)	0	.	.	.	10	1
CC(=O)c1ccc(NC(=S)N2CCN(CCN3C(=O)c4cccc5cccc(c45)C3=O)CC2)cc1	i	-5	55*	-1	-7	-1
Cn1ccc2cc(C(=O)Nc3nc(-c4ccccn4)cs3)ccc21	.	110*	.	.	.	.
CN(C)S(=O)(=O)c1ccc(NC(=O)/C=C/c2ccccc2Cl)cc1	0	6	13	5	-1	.
O=C(Nc1nc(-c2ccc3c(c2)OCO3)cs1)c1nc2ccccc2s1	.	-11	.	.	.	.
COc1ccc(SCC2CCN(C(=O)c3cccc(N(C)C)c3)CC2)cc1	.	42*	.	.	.	.
CCn1c(=N)c(S(=O)(=O)c2ccc(C)cc2)cc2c(=O)n3ccccc3nc21	.	.	52*	4	-10	1
O=C(CSc1ncc(-c2ccc(Cl)c(Cl)c2)n1Cc1ccccc1)Nc1cccc(Cl)c1	.	13	.	.	.	.
COc1ccccc1NC(=O)NC1CCN(c2ccc(-c3ccccc3Cl)nn2)CC1	.	-18	.	.	.	.
CCN(CC)Cc1ccc(O)c2ncccc12	.	139*	.	.	.	.
COc1ccc(OC)c(C(=O)Nc2nc(-c3ccccn3)cs2)c1	.	-5	.	.	.	.
C=CCn1c(-c2ccc(OC)cc2)cnc1SCC(=O)Nc1cccc(Cl)c1	.	39*	.	.	.	.
Cc1ncc(CO)c(C=NNc2ccc(C(F)(F)F)cn2)c1O	.	72*	.	.	.	.
CCC(CC)NC(=O)c1ccc2c(c1)OCCO2	25*	5	-10	4	-6	.
COc1cccc(N2C(=O)NC(=O)/C(=C/c3ccc4c5c(cccc35)CC4)C2=O)c1	.	.	51*	3	-45	4
CCNS(=O)(=O)c1ccc(NC(=O)c2ccccn2)cc1	.	18	.	.	.	.
Cc1occc(=O)c1OS(=O)(=O)c1ccc(Cl)cc1	.	-3	.	.	.	.
O=C(NC(=S)NNC(=O)c1cnccn1)c1ccc(F)cc1	0	42*	18	3	-12	0
NC(=O)c1ccsc1NC(=O)CS(=O)(=O)c1ccc(Cl)cc1	3	-1	56*	-1	5	2
O=S(=O)(NCC1CCN(Cc2ccco2)CC1)c1ccc(F)c(Cl)c1	.	5	.	.	.	.
O=C(CSc1ccc(-c2ccccn2)nn1)NCCc1ccccc1	.	81*	.	.	.	.
SMILES	Vc quorum ag	PriA SSB inh	VHR inh abs	3CLpro inhibitor	CCHF vOTU inh	TcdB inh
O=C(c1cccs1)N(CCCn1ccnc1)c1nc2c(Cl)cccc2s1	.	77*	.	.	.	.
CCC(=O)Nc1ccc(SCC(=O)Nc2nc3ccccc3s2)nn1	.	3	.	.	.	.
CCOC(=O)c1cccc(NC(=O)CCNS(=O)(=O)c2cccc3nonc23)c1	0	-3	35	4	15	16*
COC(=O)c1cccc(NC(=O)/C(=C\c2ccco2)NC(=O)c2ccco2)c1	1	.	.	.	10	-2
CC1=CC(c2ccccc2)n2nc(N3C(=O)C4CC=CCC4C3=O)nc2N1 (stereo not drawn)	7	-5	57*	-1	-167	.
CN(C)CC(=O)N1CC[C@@H]2[C@H]1c1cc(-c3ccccc3)ccc1N(C)[C@H]2CO	.	.	.	.	.	12*
CCc1nnc(NS(=O)(=O)c2ccc(NC(=O)c3ccc([N+](=O)[O-])o3)cc2)s1	.	-20	.	.	.	.
